From PubChem
SRC2 TRFRET art: TR-FRET signal artefacts, primary screen, artefact control for PPARgamma SRC-2 agonist project, biochemical; TR-FRET ratio at 8 µM; AID 1049, 2008; TR-FRET artefact counter-screen; stronger effect = higher value; actives 0.4% (n = 200,000)
SRC1 TRFRET art: TR-FRET detection interference compounds, primary screen, artefact control for PPARgamma SRC-1 recruitment agonists, biochemical, TR-FRET emission ratio. actives 0.34% (n = 99,000). TR-FRET detection artefact counter-screen; stronger effect = higher value. TR-FRET ratio at 8 µM. AID 1051, 2008; in the data active means TR-FRET ratio above about 2300
PPARg SRC3 recr: PPARgamma agonists recruiting SRC-3 coactivator, primary screen, biochemical | Peroxisome proliferator-activated receptor gamma (Homo sapiens), P37231 | biochemical PPARgamma/SRC-3 coactivator recruitment assay | activation, % at 8 µM | actives 0.26% (n = 200,000) | AID 731, 2007; in the data active means activation above about 23%
Target sequence (P37231 whole entry, looked up): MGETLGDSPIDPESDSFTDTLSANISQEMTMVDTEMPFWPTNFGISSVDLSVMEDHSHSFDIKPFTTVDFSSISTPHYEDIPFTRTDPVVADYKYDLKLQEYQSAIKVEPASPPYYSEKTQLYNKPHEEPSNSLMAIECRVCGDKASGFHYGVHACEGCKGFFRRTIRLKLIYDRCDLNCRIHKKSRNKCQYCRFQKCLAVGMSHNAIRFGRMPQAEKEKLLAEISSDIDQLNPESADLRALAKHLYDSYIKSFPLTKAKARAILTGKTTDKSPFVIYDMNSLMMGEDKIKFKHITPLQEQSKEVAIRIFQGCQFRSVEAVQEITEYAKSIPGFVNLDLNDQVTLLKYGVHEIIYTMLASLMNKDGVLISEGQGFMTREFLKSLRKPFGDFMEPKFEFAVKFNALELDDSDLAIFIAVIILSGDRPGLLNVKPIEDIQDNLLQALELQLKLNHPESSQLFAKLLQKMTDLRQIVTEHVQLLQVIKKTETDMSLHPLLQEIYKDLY
PPARg SRC-1 ag: PPARgamma agonists recruiting SRC-1 coactivator, primary screen, biochemical; Peroxisome proliferator-activated receptor gamma (Homo sapiens), P37231; PPARgamma-SRC-1 coactivator recruitment biochemical assay; activation, % at 8 µM; actives 0.41% (n = 200,000); in the data active means activation above about 19%
PPARg SRC2 recr: agonists of PPARg-SRC-2 recruitment, primary screen, biochemical, HTS; Peroxisome proliferator-activated receptor gamma (Homo sapiens), P37231; PPARgamma LBD-SRC-2 recruitment; activation, % at 8 µM; actives 0.34% (n = 200,000); AID 1032, 2008; in the data active means activation above about 22%
SRC3 TRFRET art: TR-FRET detection interference compounds, artefact control for PPARgamma SRC-3 recruitment agonists, biochemical, TR-FRET ratio. TR-FRET artefact counter-screen, PPARgamma/SRC-3 format; stronger effect = higher value. TR-FRET ratio at 8 µM. actives 0.39% (n = 99,000). AID 1048, 2008
PPARg SRC2 ag: agonists of PPARgamma SRC-2 coactivator recruitment, confirmation, biochemical, HTS; shares compounds with PPARg SRC3 recr; biochemical SRC-2 recruitment by PPARgamma; activation, % at 8 µM; actives 52% (n = 790); in the data active means activation above about 22%
PPARg SRC1 ag: PPARgamma agonists recruiting SRC-1 coactivator, confirmation, biochemical | PPARgamma–SRC-1 coactivator recruitment biochemical assay | activation, % at 8 µM | actives 43% (n = 790) | shares compounds with PPARg SRC3 recr; in the data active means activation above about 20%
PPARg SRC3 ag: PPARgamma-driven SRC-3 coactivator recruitment agonists, confirmation, biochemical; shares compounds with PPARg SRC3 recr; biochemical PPARgamma-SRC-3 coactivator recruitment, agonist mode; activation, % at 8 µM; actives 29% (n = 790); in the data active means activation above about 24%
Hits are given with their value. Sampled rows, rich in hits. Any-hit rate of the full collection: about 0.9%. Unless noted, no stated cut-off is given here; in the data, active means TR-FRET ratio above about 2000; inactive means the rest.

For Cn1c(=O)n(CC(=O)N2CCC3(CC2)OCCO3)c(=O)c2ccccc21 the results were SRC2 TRFRET art inactive, SRC1 TRFRET art inactive, PPARg SRC3 recr inactive, PPARg SRC-1 ag inactive, PPARg SRC2 recr inactive and SRC3 TRFRET art inactive.
For CCCCCCn1c(O)c(C=Nc2c(C)n(C)n(-c3ccccc3)c2=O)c(=O)[nH]c1=O the results were SRC2 TRFRET art inactive, PPARg SRC3 recr inactive, PPARg SRC-1 ag inactive and PPARg SRC2 recr 25.1.
For CCc1ccccc1NC(=O)CNCc1ccccc1 the results were SRC2 TRFRET art inactive, SRC1 TRFRET art inactive, PPARg SRC3 recr inactive, PPARg SRC-1 ag inactive, PPARg SRC2 recr inactive and SRC3 TRFRET art inactive.
`CSCCC(N=Cc1c(O)n(-c2ccc(Cl)cc2)c(=O)[nH]c1=O)C(=O)OC(C)(C)C` (stereo unspecified) gave SRC2 TRFRET art inactive, PPARg SRC3 recr inactive, PPARg SRC-1 ag inactive and PPARg SRC2 recr inactive.
COc1ccc(NP(=O)(Oc2ccccc2OC)Oc2ccccc2OC)cc1 was read as SRC2 TRFRET art inactive, SRC1 TRFRET art inactive, PPARg SRC3 recr 27, PPARg SRC-1 ag inactive, PPARg SRC2 recr inactive, SRC3 TRFRET art inactive, PPARg SRC2 ag inactive, PPARg SRC1 ag 25 and PPARg SRC3 ag inactive.
`CCN(CC)c1ccc(CNCCc2ccccc2F)cc1` gave SRC2 TRFRET art inactive, SRC1 TRFRET art inactive, PPARg SRC3 recr inactive, PPARg SRC-1 ag inactive, PPARg SRC2 recr inactive and SRC3 TRFRET art inactive.
Cn1c(=O)cc(SCC(=O)N2CCC3(CC2)OCCO3)c2ccc(Cl)cc21 was read as SRC2 TRFRET art 2539, PPARg SRC3 recr 78.6, PPARg SRC-1 ag 50.2, PPARg SRC2 recr 73.4, PPARg SRC2 ag 28.0, PPARg SRC1 ag inactive and PPARg SRC3 ag inactive.
O=C(N/N=C/c1c(O)n(CCc2ccccc2)c(=O)[nH]c1=O)c1ccncc1 was read as SRC2 TRFRET art 2004, SRC1 TRFRET art inactive, PPARg SRC3 recr inactive, PPARg SRC-1 ag inactive, PPARg SRC2 recr inactive and SRC3 TRFRET art inactive.
NC(=O)CS(=O)C(c1ccccc1)c1ccccc1 (stereo unspecified) was read as SRC2 TRFRET art inactive, SRC1 TRFRET art inactive, PPARg SRC3 recr inactive, PPARg SRC-1 ag inactive, PPARg SRC2 recr inactive and SRC3 TRFRET art inactive.
`CN(C)c1ccc(/C=C/C=C2/C(=O)NC(=O)N(c3ccccc3)C2=O)cc1` gave SRC2 TRFRET art 2441, SRC1 TRFRET art 2995, PPARg SRC3 recr 50, PPARg SRC-1 ag 49, PPARg SRC2 recr 29, SRC3 TRFRET art 2895, PPARg SRC2 ag 70, PPARg SRC1 ag 47 and PPARg SRC3 ag 47.
